# According to the supplement of paper PMC3545927:
# Some of the results follow. The hit rate among all sequences tested is not known here.
# Molecular target: furin, P09958
# Test: furin cleavage Z-score vs untreated control; higher = more cleavage, active = 3.5 or more, inactive = 1 or less, 8 variable residues between constant flanks
# In short: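 In 50 mM HEPES pH 7.5 with CaCl2 and NaCl, purified furin was incubated with bead-anchored 8-mer peptide–cDNA fusions at 1:10 enzyme:substrate in 0.01 ml. Incubation times were 7.5, 15 and 30 min. DNA set free by cleavage was adapter-tagged by PCR and sequenced, with read counts taken as abundance. Log counts relative to furin-free reactions, after lowess adjustment and median absolute deviation scaling, form the cleavage Z-score.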
# Sequence of furin, P09958 (P09958 whole entry): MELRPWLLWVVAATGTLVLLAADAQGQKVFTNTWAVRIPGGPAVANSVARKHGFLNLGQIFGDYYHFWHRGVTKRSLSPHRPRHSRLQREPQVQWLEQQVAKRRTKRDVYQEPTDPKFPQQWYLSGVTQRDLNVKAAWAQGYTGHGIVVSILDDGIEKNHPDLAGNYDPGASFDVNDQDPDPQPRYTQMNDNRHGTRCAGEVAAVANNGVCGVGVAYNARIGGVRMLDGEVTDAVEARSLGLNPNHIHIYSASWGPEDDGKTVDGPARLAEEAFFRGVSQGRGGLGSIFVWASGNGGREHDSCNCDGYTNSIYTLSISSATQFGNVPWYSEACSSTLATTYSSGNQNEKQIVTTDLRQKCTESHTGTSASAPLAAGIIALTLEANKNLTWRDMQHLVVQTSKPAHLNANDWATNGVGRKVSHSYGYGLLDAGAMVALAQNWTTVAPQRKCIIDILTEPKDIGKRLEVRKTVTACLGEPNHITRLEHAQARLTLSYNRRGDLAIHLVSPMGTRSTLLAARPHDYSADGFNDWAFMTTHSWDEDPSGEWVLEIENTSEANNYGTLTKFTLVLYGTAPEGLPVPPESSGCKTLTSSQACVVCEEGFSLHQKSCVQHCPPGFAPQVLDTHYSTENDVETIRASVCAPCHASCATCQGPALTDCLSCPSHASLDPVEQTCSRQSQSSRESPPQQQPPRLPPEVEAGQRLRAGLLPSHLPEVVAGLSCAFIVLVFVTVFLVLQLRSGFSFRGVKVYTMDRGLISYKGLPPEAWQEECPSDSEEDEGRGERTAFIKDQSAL
Sequence,furin cleavage Z-score (7.5 min),furin cleavage Z-score (15 min),furin cleavage Z-score (30 min)
CALDGVRLHRAGNASASA [HC1223],-1.06 (inactive),0.461 (inactive),-0.00108 (inactive)
CALVVTSTWVAGNASASA [HC2145],-0.711 (inactive),-0.969 (inactive),-0.561 (inactive)
CAEVWTSTWVAGNASASA [HC2188],0.933 (inactive),0.313 (inactive),0.822 (inactive)
CATEPCSGSWAGNASASA [HC1852],-0.934 (inactive),-0.739 (inactive),-1.88 (inactive)
CARPVRDDSVAGNASASA [FS-3029],0.58 (inactive),-0.207 (inactive),-0.229 (inactive)
CARRKRSPTQAGNASASA [FS-2069],11.3 (active),13.3 (active),8.55 (active)
CALKKRIKSVAGNASASA [FS-2123],-0.488 (inactive),-0.595 (inactive),0.647 (inactive)
CALSKRLGRSAGNASASA [FS-1644],9.63 (active),10.3 (active),7.46 (active)
CALRKRDVSVAGNASASA [FS-1676],4.02 (active),6.7 (active),7 (active)
CARRKRSIEEAGNASASA [FS-2230],9.81 (active),9.11 (active),9.55 (active)
CAEVPCHRLSAGNASASA [HC2385],0.65 (inactive),0.937 (inactive),2.67
CAVAKAVDFIAGNASASA [HC755],-0.603 (inactive),-0.471 (inactive),-1.43 (inactive)
CARALRNVWQAGNASASA [FS-1682],-1.32 (inactive),1.58,0.167 (inactive)
CARASRDVAQAGNASASA [FS-1686],3.28,3.03,3.8 (active)
CALRKRLTPLAGNASASA [FS-1883],-1.32 (inactive),-0.87 (inactive),0.456 (inactive)
CARRVRSAEEAGNASASA [FS-2376],7.77 (active),9.29 (active),6.7 (active)
CARMKRKVGAAGNASASA [FS-1752],2.2,4.54 (active),4.95 (active)
CARRVRSVILAGNASASA [FS-2301],-0.109 (inactive),-0.0349 (inactive),1.3
CARRVRSRTHAGNASASA [FS-3071],0.143 (inactive),0.522 (inactive),1.9
CALRKRLLRDAGNASASA [FS-686],9.49 (active),11.5 (active),8.89 (active)
CARQPRLVGAAGNASASA [FS-2171],-0.691 (inactive),-0.656 (inactive),-0.39 (inactive)
CARASRDSSEAGNASASA [FS-2892],-0.582 (inactive),0.0813 (inactive),-0.0253 (inactive)

Sequence,furin cleavage Z-score (7.5 min),furin cleavage Z-score (15 min),furin cleavage Z-score (30 min)
CAKCTTPCSGAGNASASA [HC1954],-0.367 (inactive),0.0622 (inactive),0.776 (inactive)
CAEVVTSTWKAGNASASA [HC2254],-0.33 (inactive),-0.194 (inactive),1.09
CAGVCCSMSYAGNASASA [HC1996],-0.333 (inactive),-0.0583 (inactive),0.735 (inactive)
CARRKRAVNPAGNASASA [FS-2294],5.19 (active),3.83 (active),4.64 (active)
CARRKRAKVEAGNASASA [FS-3051],2.74,5.28 (active),7.03 (active)
CARRMRRAGQAGNASASA [FS-2178],3.82 (active),5.28 (active),6.43 (active)
CAQMYTNVDQAGNASASA [HC710],0.349 (inactive),-0.937 (inactive),0.488 (inactive)
CALRKRSVDQAGNASASA [FS-1884],6.21 (active),7.15 (active),6.93 (active)
CANWTRGERCAGNASASA [HC483],0.47 (inactive),1.14,0.279 (inactive)
CAFVVTSTWVAGNASASA [HC2147],0.62 (inactive),0.171 (inactive),-0.5 (inactive)
CAGENLYFQGAGNASASA [TV2],-1.7 (inactive),-0.261 (inactive),-0.768 (inactive)
CAVVCCHMSYAGNASASA [HC109],1.01,-0.749 (inactive),0.554 (inactive)
CAGAYMSKAHAGNASASA [HC793],-0.996 (inactive),-1.61 (inactive),-0.903 (inactive)
CASTPCSHHLAGNASASA [HC2535],0.275 (inactive),0.419 (inactive),-0.167 (inactive)
CARMKRSRCPAGNASASA [FS-2721],5.18 (active),7.21 (active),5.91 (active)
CARRKKARGPAGNASASA [FS-2776],0.453 (inactive),-0.0472 (inactive),-0.48 (inactive)
CARRKRSVAQAGNASASA [FS-1919],4.44 (active),4.31 (active),4.11 (active)
CARRKRSRKPAGNASASA [FS-1835],6.72 (active),6.37 (active),6.82 (active)
CARRKRYRNFAGNASASA [FS-1836],1.23,0.582 (inactive),2.95
CARMKRFRVDAGNASASA [FS-2719],-0.757 (inactive),0.996 (inactive),1.75
CAREDRFFCPAGNASASA [FS-2001],-0.0818 (inactive),0.295 (inactive),-0.529 (inactive)
CARRKRKEKQAGNASASA [FS-3231],-1.72 (inactive),-1.54 (inactive),0.219 (inactive)
